Reference: PubChem BioAssay AID624416 (The Scripps Research Institute Molecular Screening Center, 2012)
Screen size: about 360,000 compounds; about 1,500 (0.42%) were called active. Cut-off read from the data, not from the text of the source: active = inhibition above about 8.5%; inactive = the rest. The list comes from a sample in which actives are over-represented; it also holds similar structures and randomly drawn compounds.

Tested on: HIV-1 gp120 / PG9 antibody interaction
Assay: binders of HIV-1 gp120 antibody PG9, primary screen, biochemical, TR-FRET (AID 624416)
Settings: TR-FRET gp120-PG9 antibody binding; at 6.7 µM; hits give high values

SMILES | inhibition
O=C1NC(=O)C(CCc2ccccn2)(Cc2cccc(Cl)c2Cl)C(=O)N1c1ccc(Br)cc1 (stereo not given) | -0.96% (inactive)
CCN(CC)C(=O)c1ccc(NC(=O)c2sccc2-c2ccccc2)cc1 | 9.48% (active)
N#CC1=C(N)Oc2c(c(=O)oc3ccccc23)C1c1ccccc1OC(=O)c1cccs1 (stereo not given) | 11% (active)
CCN(CC)C(=O)c1ccc(NC(=O)c2cc(-n3cnnc3)ccc2Cl)cc1 | -0.62% (inactive)
CCNc1nc2[nH]c(=O)c3c(c2s1)OC(N)=C(C#N)C3c1cccs1 (stereo not given) | -1.83% (inactive)
C[C@]12CCCCC1=CC(=O)C1C2CC[C@@]2(C)C1C[C@@H](F)[C@@H]2O (stereo not given in full) | 0.27% (inactive)
CN1CCN(Cc2ccccc2C(F)(F)F)CC1 | 1.87% (inactive)
Cc1cc2ccccn2c1C(C[N+](=O)[O-])c1c(F)cccc1Cl (stereo not given) | 1.04% (inactive)
COc1ccc(C2C=C(C)Oc3c2c(=O)oc2ccccc32)cc1OC (stereo not given) | 0.19% (inactive)
CC(=O)Nc1ccc(C(=O)C(Cc2ccccc2)N(C)C)cc1 (stereo not given) | -2.82% (inactive)
